Dicer processing = blocks human Dicer maturation of pre-miR-21 | Q9UPY3 | cat-ELCCA pre-miR-21 Dicer processing, chemiluminescence; stronger effect = higher value | z-score at 25 µM | actives 6% (n = 47,000) | AID 1347074; in the data active = z-score above about 3, passing the limit was not always enough;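 also: plate controls were vehicle for no effect and no enzyme for full effect; higher signal means more uncleaved substrate so more Dicer inhibition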
Starred values were filed as active, the others as inactive. The full list was thinned out, with hits kept by preference.

SMILES	Dicer processing
O=C(c1nn2c(C(F)(F)F)cc(-c3ccccc3)nc2c1Cl)N1CCOCC1	-0.1
Cc1ccc(-c2cc(=O)c3c(=O)n(-c4ccccc4)[nH]c3[nH]2)cc1	-0.59
Cc1c2c(=O)n(-c3nc4ccccc4s3)[nH]c2cc(=O)n1Cc1ccc(C(=O)O)cc1	27*
COc1cccc2c1OC(c1cccs1)N1N=C(c3ccccc3O)CC21 (configuration not stated)	1.3
CC1=C(C(=O)OC2CCCCC2)C(c2ccc(C)o2)C2=C(CC(c3ccccc3)CC2=O)N1 (configuration not stated)	-0.28
FC(F)(F)c1cccc(NC(=S)NCCNc2nccc(C(F)(F)F)n2)c1	-1.3
COCCOC(=O)C1=C(C)N=C2SCCC(=O)N2C1c1ccc(F)cc1 (configuration not stated)	-0.5
O=C(CSc1ccccn1)N1CCc2ccccc2C1	-1.2
Cc1nc2ccc([N+](=O)[O-])cc2nc1C	-0.66
CCN(CC)CCSCCOC(=O)c1oc2ccccc2c1C	-1.3
CCc1c(O)nc(SCCN(CC)CC)[nH]c1=O	0
COc1ccc(Nc2cc(C)nc(N3CCOCC3)n2)cc1	6.7*
Cc1cc2n(n1)C(c1ccc(C(=O)O)cc1)Nc1c(C)cccc1-2 (configuration not stated)	2.4
Cc1ccc2nc(-c3ccc(NC(=O)C(c4ccccc4)C4CCCC4)cc3)sc2c1 (configuration not stated)	-0.15
Cc1ccc2c(c1)N(C)/C(=C/c1sc3ccccc3[n+]1CCO)S2	1.1
COc1ccc(C(=O)CSc2nnc3n2CCCN3C(=O)c2cccc([N+](=O)[O-])c2)cc1	3
N#C/C(=C\Nc1cc(C(F)(F)F)cc(C(F)(F)F)c1)C(=O)c1ccc(Cl)cc1	-0.13
C#Cc1cccc(NC(=O)c2ccccc2)c1	-0.48
Cc1cc(C)c(CSC2=NCCS2)c(C)c1	-1.2
CSc1cc(C(F)(F)F)c(C(=O)Nc2ccc(Cl)cc2)cn1	-0.05
Cc1ccc(CC2CC(=O)N(c3ccc(C(=O)O)cc3)C2=O)cc1 (configuration not stated)	2.3
O=C(CSc1nc2ccccc2nc1N1CCCC1)NCc1ccco1	1.7
CC1=C(Oc2ccc(Cl)cc2)C(C)(O)N=C(C(F)(F)F)N1 (configuration not stated)	1.1
O=C(O)CCSc1nnc(-c2cccc(Cl)c2)o1	-1.3
CCCSC(=NCC)Nc1c(C)cccc1C	0.82
SMILES	Dicer processing
CC12CN3CC(C)(CN(C1)C3c1ccc(Cl)cc1)C2 (configuration not stated)	5.1*
CN(C)c1ccc(-c2nc3ccccc3c(=O)[nH]2)c(Cl)c1	-0.76
O=C(CSc1nc2ccccc2nc1SCC(=O)N1CCOCC1)N1CCOCC1	1.5
CS(=O)(=NS(=O)(=O)c1ccccc1Cl)c1ccc(C(F)(F)F)cn1 (configuration not stated)	-1.4
C(=N\Nc1ncnc2sc(-c3ccccc3)cc12)/c1ccncc1	2.8
CCCN(CCC)C(=O)c1cc([NH2+][O-])cc2c1-c1ccc([N+](=O)[O-])cc1C2=O	0.15
CC(C)NC(=O)c1nn2c(c1Cl)NC(c1ccc(Br)cc1)CC2C(F)(F)F (configuration not stated)	-0.28
O=C(OCc1nc2c(ccc3ccccc32)[nH]1)C1CCCCC1	-5.4
CSc1nnc2c(n1)OC(c1ccc(F)cc1)N(C(C)=O)c1ccccc1-2 (configuration not stated)	-0.44
Cc1cc(NCCCCO)n2c(nc3ccccc32)c1C#N	0.91
CSc1nnc2c(n1)OC(c1ccccc1)Nc1ccc(Br)cc1-2 (configuration not stated)	0.93
OCCN1CCN(c2ncnc3sc4c(c23)CCCC4)CC1	4.5*
COC(=O)c1cc(OC)c(OC)cc1N1C(=O)CCC1=O	0.03
CCOc1cc(CN2CCN(CC3CC4C=CC3C4)CC2)ccc1OC (configuration not stated)	-0.53
Cn1nccc1NS(=O)(=O)c1ccccc1	-0.55
Cc1ccc(SCc2ccccc2-c2nc3ccccc3[nH]2)cc1	-1.4
Cc1ccc(-c2nc(N)sc2-c2ccccc2)cc1	3.1*
Cc1cc(C)nc(SC(=O)OC(C)(C)C)n1	-0.22
CC1=C(C(=O)OCC(C)C)C(c2ccccc2)C2=C(CC(c3ccccc3)CC2=O)N1 (configuration not stated)	3.6*
Cc1ccc2c(c1)-c1cc(C)nn1C(c1sccc1C)N2 (configuration not stated)	0.99
Cc1cc(C)c(Nc2nc3cc(Br)cc(C)c3s2)c(C)c1	3.8*
O=c1cc(C(F)(F)F)[nH]c2cc(C(F)(F)F)ccc12	-2.4
O=c1c(-c2ccccc2)c(C(F)(F)F)oc2c(CN3CCCC3)c(O)ccc12	-0.02
CCOC(=O)c1ccc(N2N=C(C)CC2=O)cc1	-4
O=C1CC(c2ccccc2)CC(O)=C1C=Nc1ccc(Cl)cc1 (configuration not stated)	3*
SMILES	Dicer processing
Cn1c(-c2ccccc2)cnc1NCc1ccccc1O	1.9
CC(=O)c1ccccc1C(=O)c1ccc(Cl)cc1	59*
O=C(NCc1ccco1)c1cnn2c1NC(c1ccc(Br)cc1)CC2C(F)(F)F (configuration not stated)	5*
COc1ccc(OC)c(C2Nc3ccccc3NC3=C2C(=O)CC(c2ccc(OC)c(OC)c2)C3)c1 (configuration not stated)	0.31
CCCc1c(N)ccc2c(=O)cc(C(=O)OCC)oc12	-1.2
N#CC1=C(Nc2ccccc2Cl)SC(c2c(Cl)cccc2Cl)NC1=O (configuration not stated)	1.2
CCCn1cnc2ccccc21	-1.1
CCOC(=O)c1[nH]c(C)c(C(C)=O)c1C	-1
COc1ccc(OC)c(CNc2nc3ccccc3n2C)c1	2.5
CCCCN1C(=O)C2(/C(=C(/O)c3ccc(F)cc3)C(=O)C(=O)N2CCCN(C)C)c2ccccc21 (configuration not stated)	1.2
CN(C)c1ccc(/C=C/c2nc3ccccc3c(=O)[nH]2)cc1	5.5*
COc1ccc(-c2cc3c(=O)oc4ccccc4c3[nH]2)cc1	4*
C#CCSc1nc(O)c(CCCC)c(=O)[nH]1	-1
N#C/C(=N\Nc1ccc(F)cc1)C(=O)c1ccccc1Cl	0.3
Cc1ccc(CN2C(=O)c3oc4ccc(Br)cc4c(=O)c3C2c2ccc(O)cc2)cc1 (configuration not stated)	0.63
CC1CCc2c(sc3nc[nH]c(=S)c23)C1 (configuration not stated)	0.09
COc1ccc2c(=O)c(-c3ccc(Cl)cc3)c(C(F)(F)F)oc2c1	-0.51
COc1ccc(N2C(=O)C3C4c5ccccc5C(c5ccccc54)C3C2=O)cc1 (configuration not stated)	1.5
CN1c2ccsc2C(=O)/C(=N\Nc2ccc(Cl)cc2)S1(=O)=O	-0.1
C=CCSc1ncnc2c1sc1nc(C)cc(C)c12	3.1*
COc1cc(C2Nc3ccccc3S(=O)(=O)N2Cc2ccccc2)cc(Br)c1OC (configuration not stated)	0.03
C=C1c2cccc(O)c2C(O)=C2C(=O)[C@]3(O)C(O)=C(C(N)=O)C(=O)[C@@H](N(C)C)[C@@H]3[C@@H](O)[C@H]12	23*
CC1CCc2c(sc3nnn(CC(=O)NCc4ccco4)c(=O)c23)C1 (configuration not stated)	1.7
CC(=O)[C@@]12OC(C)(c3ccccc3)O[C@@H]1C[C@H]1[C@@H]3CCC4=CC(=O)CC[C@]4(C)[C@H]3CC[C@@]12C (some centres not stated)	-0.12
N#CC1=C2N=C(N)c3ccccc3N2C2=C(C(=O)CCC2)C1c1ccc(Cl)cc1 (configuration not stated)	2
SMILES	Dicer processing
O=S(=O)(CCSc1nccc(-c2cccs2)n1)c1ccc(F)cc1	0.76
CC(=O)/C(N=Nc1cc(F)c(Br)cc1F)=C(\C)O	1.5
Cc1nc(-c2ccc(S(=O)(=O)N3CCCN(c4ccc(C(F)(F)F)cn4)CC3)s2)cs1	2.6
CC1=C(C(=O)OCC2CCCO2)C(c2cc3c(cc2Cl)OCO3)C2=C(CCCC2=O)N1 (configuration not stated)	1.3
CC(CN(C)C)CN1c2ccccc2Sc2ccccc21 (configuration not stated)	0.42
Cc1nn(C)c(Oc2ccc(F)cc2)c1[N+](=O)[O-]	-2.6
O=C1CC(c2ccco2)CC2=C1C(c1ccco1)Nc1ccccc1N2 (configuration not stated)	1.2
CC1CC(=O)Nc2ccccc2N1C(=O)c1cccc(Cl)c1 (configuration not stated)	-1.5
O=C(c1nn2c(c1Cl)NC(c1ccccc1)CC2C(F)(F)F)N1CCCCC1 (configuration not stated)	5.6*

Screening results as filed in PubChem.
